Measured values taken from the OligoGym collection.
Also: reference of the scale not given here.

Each sequence was assayed against EPHX2 (assay: pooled miR-30 sensor sort-seq; sequence = guide strand). Settings: shRNA.
For TGCAATATTCTTCTATTTCGGG, the sensor-assay potency score (higher = more potent) was -0.612. TTGGATTGCAAGAGGTCGGCAG was tested, and the sensor-assay potency score (higher = more potent) was -0.532. TTTCTGGAAAGCATCATTCAGA was tested, and the sensor-assay potency score (higher = more potent) was -0.533. TCCAAGAATACCAACTCTCGGG gave a sensor-assay potency score (higher = more potent) of -1.01.

The sequences below were run against ERCC2 in the same assay as above. Settings: shRNA.
With TCGAAGCTCTTCAATCACCTTC the sensor-assay potency score (higher = more potent) was 0.181. Sequence TTGAGCAACTTTCGAAGCTCTT has a sensor-assay potency score (higher = more potent) of -0.541. TTGCGCTGGATGCACACGCGCT gave a sensor-assay potency score (higher = more potent) of -1.42. In the case of TGACAGACTGGAAACGCTCAAA, the sensor-assay potency score (higher = more potent) is reported as -0.97. Work on TTAGCAAGGAGGGTGAGCGGGG yielded a sensor-assay potency score (higher = more potent) of -1.04. Work on ATTCTCACGAATCTGGAACTGG yielded a sensor-assay potency score (higher = more potent) of -0.416. For AACAGGGATACTGTCTTCCCGG, the sensor-assay potency score (higher = more potent) was -1.06. For TTTGATCCTGAGCACCGTCTTC, the sensor-assay potency score (higher = more potent) was -1.12. TCTGGCACAGTTCTTGAGCAGT showed a sensor-assay potency score (higher = more potent) of -0.9. TTGAGCTCCCGCATGTAGGAGA was tested, and the sensor-assay potency score (higher = more potent) was -0.477. TTCAGCACAGAATCTGAGGGGC showed a sensor-assay potency score (higher = more potent) of 0.408. In the case of TCGATGATGATGGTGAAGCCTT, the sensor-assay potency score (higher = more potent) is reported as -1.27. Sequence TAGCTATAAACCACCACATTGG has a sensor-assay potency score (higher = more potent) of -1.42. Sequence TAGAAGTTGAGCAACTTTCGAA has a sensor-assay potency score (higher = more potent) of 0.118. Work on TGAATACACAAGTTTTTGCGGG yielded a sensor-assay potency score (higher = more potent) of 0.0838. TGGAAGTCCAGGATCTTGGGGT was tested, and the sensor-assay potency score (higher = more potent) was 0.059. TCAATCTCTGGCACAGTTCTTG showed a sensor-assay potency score (higher = more potent) of 0.0123. For TTCCCATCGACGTCCTTCCCAA, the sensor-assay potency score (higher = more potent) was -0.665. Work on TGTAGGAGAACTGCTCGGGGTA yielded a sensor-assay potency score (higher = more potent) of -0.658. TTGAGCAGTAGATGAGTTTGGT showed a sensor-assay potency score (higher = more potent) of 0.18. TCGTCTGTCTCTTTGATCCTGA showed a sensor-assay potency score (higher = more potent) of -0.221. For TTGGGGTAGATGTCCAGCGGGG, the sensor-assay potency score (higher = more potent) was -1.14. In the case of TCAAATTCCTCATAGAATCGGC, the sensor-assay potency score (higher = more potent) is reported as -0.0111. Work on TATCGAGCAAGGAAGTATGGGC yielded a sensor-assay potency score (higher = more potent) of 0.161.

What follows are sequences tested against ERCC8 in the same assay as above. Settings: shRNA.
TTGACTGAAATACACAGCAGTC gave a sensor-assay potency score (higher = more potent) of -0.992. TCTACTGTCAGCACTTGCTGTT showed a sensor-assay potency score (higher = more potent) of 0.468. In the case of TTACTCTACTGTCAGCACTTGC, the sensor-assay potency score (higher = more potent) is reported as -0.793. With TTGAAAAAAACACAGTCTCATT the sensor-assay potency score (higher = more potent) was -1.3. TAAACTATACAGAAGTCTGTTT gave a sensor-assay potency score (higher = more potent) of -0.703. Sequence TATTTCTTGTCTGTGACCCTGT has a sensor-assay potency score (higher = more potent) of 1.1. TTTAATTGTGATTTTGTTGTAG showed a sensor-assay potency score (higher = more potent) of 0.555. Sequence TCTGTCTTTATTTAATTCCAGT has a sensor-assay potency score (higher = more potent) of -1.2. For TTGTTGTAGTCTCATCATCATC, the sensor-assay potency score (higher = more potent) was -1.65. TTGTAGTCTCATCATCATCAGG showed a sensor-assay potency score (higher = more potent) of -1.16. With TAGCTGTCAGGAATAGACCATA the sensor-assay potency score (higher = more potent) was -0.945. Work on ATTATCTGTACCAACAGTGAGG yielded a sensor-assay potency score (higher = more potent) of -0.965.
